Laboratory results: paper PMC11006913

Key:
Test in all cases: PBM; 200 nM protein, PBS
Settings in all cases: dsDNA, one strand shown
[1] = biological target: HESX1 (Homo sapiens, UniProt Q9UBX0 95-180, R165K)
[2] = biological target: HESX1 (Homo sapiens, UniProt Q9UBX0 95-180)
[3] = biological target: PROP1 (Homo sapiens, UniProt O75360 56-141)
[4] = biological target: HESX1 (Homo sapiens, UniProt Q9UBX0 95-180, R109Q)
[5] = biological target: PROP1 (Homo sapiens, UniProt O75360 56-141, R99H)
[6] = biological target: HESX1 (Homo sapiens, UniProt Q9UBX0 95-180, P111T)
[7] = biological target: PROP1 (Homo sapiens, UniProt O75360 56-141, F88S)
[8] = biological target: HESX1 (Homo sapiens, UniProt Q9UBX0 95-180, F115L)
[9] = biological target: T1, NKX2-6 (Homo sapiens, UniProt A6NCS4 118-204, R150C)
T1 sequence: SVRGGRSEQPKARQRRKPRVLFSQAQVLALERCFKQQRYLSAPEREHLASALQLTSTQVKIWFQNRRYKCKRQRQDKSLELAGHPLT

[10] = biological target: VAX1 (Homo sapiens, UniProt Q5SQQ9 86-172)
[11] = biological target: VAX1 (Homo sapiens, UniProt Q5SQQ9 86-172, T142I)
[12] = biological target: VAX1 (Homo sapiens, UniProt Q5SQQ9 86-172, K157R)
Chain of VAX1 (Homo sapiens, UniProt Q5SQQ9 86-172, K157R) (Q5SQQ9 86-172 K157R): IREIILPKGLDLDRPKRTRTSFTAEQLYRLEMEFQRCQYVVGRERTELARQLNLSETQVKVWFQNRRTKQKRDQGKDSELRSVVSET

Chain of HESX1 (Homo sapiens, UniProt Q9UBX0 95-180, F115L) (Q9UBX0 95-180 F115L): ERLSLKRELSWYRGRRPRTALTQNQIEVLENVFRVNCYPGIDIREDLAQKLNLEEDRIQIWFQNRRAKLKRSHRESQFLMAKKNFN
Chain of HESX1 (Homo sapiens, UniProt Q9UBX0 95-180, R109Q) (Q9UBX0 95-180 R109Q): as the sequence (Q9UBX0 95-180 F115L) above, with R15Q, L21F counted along it
Chain of HESX1 (Homo sapiens, UniProt Q9UBX0 95-180, P111T) (Q9UBX0 95-180 P111T): as the sequence (Q9UBX0 95-180 F115L) above, with P17T, L21F counted along it
Chain of HESX1 (Homo sapiens, UniProt Q9UBX0 95-180, R165K) (Q9UBX0 95-180 R165K): as the sequence (Q9UBX0 95-180 F115L) above, with L21F, R71K counted along it
Chain of HESX1 (Homo sapiens, UniProt Q9UBX0 95-180) (Q9UBX0 95-180): as the sequence (Q9UBX0 95-180 F115L) above, with L21F counted along it
Chain of VAX1 (Homo sapiens, UniProt Q5SQQ9 86-172) (Q5SQQ9 86-172): as the sequence (Q5SQQ9 86-172 K157R) above, with R72K counted along it
Chain of VAX1 (Homo sapiens, UniProt Q5SQQ9 86-172, T142I) (Q5SQQ9 86-172 T142I): as the sequence (Q5SQQ9 86-172 K157R) above, with T57I, R72K counted along it
Chain of PROP1 (Homo sapiens, UniProt O75360 56-141, F88S) (O75360 56-141 F88S): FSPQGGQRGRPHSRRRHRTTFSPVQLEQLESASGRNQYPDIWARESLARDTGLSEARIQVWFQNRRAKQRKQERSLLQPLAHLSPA
Chain of PROP1 (Homo sapiens, UniProt O75360 56-141) (O75360 56-141): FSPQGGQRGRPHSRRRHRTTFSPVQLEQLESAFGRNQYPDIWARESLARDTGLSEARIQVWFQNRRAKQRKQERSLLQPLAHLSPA
Chain of PROP1 (Homo sapiens, UniProt O75360 56-141, R99H) (O75360 56-141 R99H): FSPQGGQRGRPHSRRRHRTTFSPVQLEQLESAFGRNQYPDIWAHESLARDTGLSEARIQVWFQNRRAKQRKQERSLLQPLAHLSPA

GAAGGAGC
binding signal [1]: 6.42 upbm affinity estimate (log intensity, higher = more binding, comparable within an allelic series)
binding signal [2]: 6.37 upbm affinity estimate (log intensity, higher = more binding, comparable within an allelic series)
binding signal [3]: 6.66 upbm affinity estimate (log intensity, higher = more binding, comparable within an allelic series)
binding signal [4]: 6.46 upbm affinity estimate (log intensity, higher = more binding, comparable within an allelic series)
binding signal [5]: 6.54 upbm affinity estimate (log intensity, higher = more binding, comparable within an allelic series)
binding signal [6]: 6.42 upbm affinity estimate (log intensity, higher = more binding, comparable within an allelic series)
binding signal [7]: 6.62 upbm affinity estimate (log intensity, higher = more binding, comparable within an allelic series)
binding signal [8]: 6.55 upbm affinity estimate (log intensity, higher = more binding, comparable within an allelic series)

CACTGGAG
binding signal [1]: 6.53 upbm affinity estimate (log intensity, higher = more binding, comparable within an allelic series)
binding signal [2]: 6.53 upbm affinity estimate (log intensity, higher = more binding, comparable within an allelic series)
binding signal [4]: 6.58 upbm affinity estimate (log intensity, higher = more binding, comparable within an allelic series)
binding signal [6]: 6.6 upbm affinity estimate (log intensity, higher = more binding, comparable within an allelic series)
binding signal [8]: 6.61 upbm affinity estimate (log intensity, higher = more binding, comparable within an allelic series)

AGCCGGTC
binding signal [1]: 6.51 upbm affinity estimate (log intensity, higher = more binding, comparable within an allelic series)
binding signal [2]: 6.44 upbm affinity estimate (log intensity, higher = more binding, comparable within an allelic series)
binding signal [9]: 9.54 upbm affinity estimate (log intensity, higher = more binding, comparable within an allelic series)
binding signal [4]: 6.51 upbm affinity estimate (log intensity, higher = more binding, comparable within an allelic series)
binding signal [6]: 6.57 upbm affinity estimate (log intensity, higher = more binding, comparable within an allelic series)
binding signal [8]: 6.52 upbm affinity estimate (log intensity, higher = more binding, comparable within an allelic series)

AGTCGCGC
binding signal [1]: 6.38 upbm affinity estimate (log intensity, higher = more binding, comparable within an allelic series)
binding signal [2]: 6.32 upbm affinity estimate (log intensity, higher = more binding, comparable within an allelic series)
binding signal [4]: 6.51 upbm affinity estimate (log intensity, higher = more binding, comparable within an allelic series)
binding signal [10]: 7.29 upbm affinity estimate (log intensity, higher = more binding, comparable within an allelic series)
binding signal [6]: 6.45 upbm affinity estimate (log intensity, higher = more binding, comparable within an allelic series)
binding signal [8]: 6.58 upbm affinity estimate (log intensity, higher = more binding, comparable within an allelic series)
binding signal [11]: 7.12 upbm affinity estimate (log intensity, higher = more binding, comparable within an allelic series)
binding signal [12]: 7.18 upbm affinity estimate (log intensity, higher = more binding, comparable within an allelic series)

ACTTTATA
binding signal [1]: 7.59 upbm affinity estimate (log intensity, higher = more binding, comparable within an allelic series)
binding signal [2]: 7.66 upbm affinity estimate (log intensity, higher = more binding, comparable within an allelic series)
binding signal [4]: 7.19 upbm affinity estimate (log intensity, higher = more binding, comparable within an allelic series)
binding signal [6]: 7.41 upbm affinity estimate (log intensity, higher = more binding, comparable within an allelic series)
binding signal [8]: 7.31 upbm affinity estimate (log intensity, higher = more binding, comparable within an allelic series)

CAATATCG
binding signal [1]: 7.31 upbm affinity estimate (log intensity, higher = more binding, comparable within an allelic series)
binding signal [2]: 7.37 upbm affinity estimate (log intensity, higher = more binding, comparable within an allelic series)
binding signal [4]: 7.14 upbm affinity estimate (log intensity, higher = more binding, comparable within an allelic series)
binding signal [6]: 7.2 upbm affinity estimate (log intensity, higher = more binding, comparable within an allelic series)

AACTCATA
binding signal [1]: 7.51 upbm affinity estimate (log intensity, higher = more binding, comparable within an allelic series)
binding signal [2]: 7.49 upbm affinity estimate (log intensity, higher = more binding, comparable within an allelic series)
binding signal [4]: 7.12 upbm affinity estimate (log intensity, higher = more binding, comparable within an allelic series)
binding signal [6]: 7.23 upbm affinity estimate (log intensity, higher = more binding, comparable within an allelic series)

AGCACGCT
binding signal [1]: 6.37 upbm affinity estimate (log intensity, higher = more binding, comparable within an allelic series)
binding signal [2]: 6.39 upbm affinity estimate (log intensity, higher = more binding, comparable within an allelic series)
binding signal [4]: 6.5 upbm affinity estimate (log intensity, higher = more binding, comparable within an allelic series)
binding signal [6]: 6.4 upbm affinity estimate (log intensity, higher = more binding, comparable within an allelic series)
binding signal [8]: 6.46 upbm affinity estimate (log intensity, higher = more binding, comparable within an allelic series)

ACAGCGCG
binding signal [1]: 6.46 upbm affinity estimate (log intensity, higher = more binding, comparable within an allelic series)
binding signal [2]: 6.41 upbm affinity estimate (log intensity, higher = more binding, comparable within an allelic series)
binding signal [4]: 6.49 upbm affinity estimate (log intensity, higher = more binding, comparable within an allelic series)
binding signal [10]: 7.27 upbm affinity estimate (log intensity, higher = more binding, comparable within an allelic series)
binding signal [6]: 6.48 upbm affinity estimate (log intensity, higher = more binding, comparable within an allelic series)
binding signal [8]: 6.44 upbm affinity estimate (log intensity, higher = more binding, comparable within an allelic series)
binding signal [11]: 7.28 upbm affinity estimate (log intensity, higher = more binding, comparable within an allelic series)
binding signal [12]: 7.22 upbm affinity estimate (log intensity, higher = more binding, comparable within an allelic series)
